Measured values from PubChem BioAssay (Tox21).
Records with an inconclusive call do not appear. The source made the active and inactive calls. Unless noted, calls come from the whole dose curve; as a rule, active = well fitted curve in the direction sought with a large enough effect in the repeat runs; inconclusive = weak or mixed curves; inactive = no such curve, though single readings can be large; an effect the other way counts as inactive or inconclusive.

Key:
[1] = qHTS assay to identify small molecule agonists of the estrogen receptor alpha (ER-alpha) signaling pathway in the presence of an antagonist - cell viability counter screen (AID 1259386);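 note: cells exposed to compounds for 22 h at 37 °C before the viability read; nearly all actives have a fitted effect of over 30% in size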; note: potency is the fitted concentration of half-maximal effect; for activity change, negative = cytotoxicity: series mostly up to about 92 µM
Outline: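 Viability counter screen using VM7Luc4E2 (full-length ER-alpha, four ERE-luciferase). The cells were treated with compounds alongside ICI-182,780 10.0nM for 22hr, and live-cell protease fluorescence was quantified with CellTiter-Fluor.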

[2] = biological target: Progesterone receptor (Homo sapiens) (UniProt P06401); assay: qHTS assay to identify small molecule agonists of the progesterone receptor (PR) signaling pathway (AID 1346784; calls by dose curve; note: nearly all actives have a fitted effect of over 30% in size)
Progesterone receptor (Homo sapiens), sequence (P06401 whole entry, looked up): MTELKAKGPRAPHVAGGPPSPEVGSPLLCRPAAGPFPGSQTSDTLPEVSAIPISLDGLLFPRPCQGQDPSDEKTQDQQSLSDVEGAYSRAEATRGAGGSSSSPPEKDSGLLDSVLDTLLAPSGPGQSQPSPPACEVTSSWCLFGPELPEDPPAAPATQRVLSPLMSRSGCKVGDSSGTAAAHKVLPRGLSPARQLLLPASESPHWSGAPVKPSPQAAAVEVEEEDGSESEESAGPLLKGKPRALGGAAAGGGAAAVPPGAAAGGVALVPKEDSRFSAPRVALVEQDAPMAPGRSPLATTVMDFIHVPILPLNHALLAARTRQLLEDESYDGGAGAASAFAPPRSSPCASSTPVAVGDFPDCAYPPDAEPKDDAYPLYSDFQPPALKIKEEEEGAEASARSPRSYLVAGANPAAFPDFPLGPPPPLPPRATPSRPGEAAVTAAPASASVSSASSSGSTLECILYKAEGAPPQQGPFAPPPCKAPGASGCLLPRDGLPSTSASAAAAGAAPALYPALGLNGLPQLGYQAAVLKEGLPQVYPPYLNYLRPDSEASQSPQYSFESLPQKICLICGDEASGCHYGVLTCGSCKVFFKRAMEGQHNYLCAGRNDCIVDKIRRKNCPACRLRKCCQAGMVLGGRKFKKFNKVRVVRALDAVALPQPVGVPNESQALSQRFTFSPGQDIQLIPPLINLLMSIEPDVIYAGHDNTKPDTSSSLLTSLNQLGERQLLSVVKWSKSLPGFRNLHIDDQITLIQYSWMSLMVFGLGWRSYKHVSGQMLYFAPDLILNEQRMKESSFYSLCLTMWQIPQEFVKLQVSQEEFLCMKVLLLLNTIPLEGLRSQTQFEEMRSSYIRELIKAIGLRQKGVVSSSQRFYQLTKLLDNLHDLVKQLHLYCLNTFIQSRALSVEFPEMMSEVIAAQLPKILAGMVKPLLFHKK
Outline: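 Beta-lactamase reporter read-out: after 16 hr compound treatment at 37C and a further 2 hr at room temperature with LiveBLAzer B/G FRET substrate, fluorescence was measured in PR-UAS-bla HEK 293T cells grown in 2% charcoal-stripped serum.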

[3] = biological target: Progesterone receptor (Homo sapiens) (UniProt P06401); assay: qHTS assay to identify small molecule antagonists of the progesterone receptor (PR) signaling pathway (AID 1346795; active = well fitted inhibition curve with a large enough effect in the signal ratio in the repeat runs, not every such curve was filed as active; the % refers to the signal ratio)
Outline: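 Read-out is fluorescence from the LiveBLAzer B/G FRET substrate, cleaved by a UAS-controlled beta-lactamase in PR-UAS-bla HEK293T cells after 16 hr exposure to compound plus 1 nM promegestone (final), followed by 2 hr at room temperature.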

[4] = qHTS assay to identify small molecule antagonists of the progesterone receptor (PR) signaling pathway - cell viability counter screen (AID 1346798);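 note: HEK293T PR-UAS-bla cells stimulated with the agonist R5020; series mostly up to about 92 µM; nearly all actives have a fitted effect of over 50% in size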
Outline: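 HEK293T PR-UAS-bla, 2% charcoal-stripped FBS; 4 hr pre-plate; cpd + R5020, 16 h 37C; LiveBLAzer read first; then CellTiter-Glo 30 min RT, luminescence.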

[5] = qHTS assay to identify small molecule agonists of the progesterone receptor (PR) signaling pathway - cell viability counter screen (AID 1346799; calls by dose curve; note: nearly all actives have a fitted effect of over 45% in size)
Outline: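 Luminescence from CellTiter-Glo, added after the beta-lactamase FRET read in the same wells, gave cytotoxicity in PR-UAS-bla HEK293T cells treated with compounds for 16 hr at 37C.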

[6] = qHTS assay to identify small molecule antagonists of the TGF-beta/Smad signaling pathway - cell viability counter screen (AID 1346824); note: nearly all actives have a fitted effect of over 50% in size
Outline: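 SBE-bla HEK 293T cells, incubated overnight, then compound plus 0.25 ng/mL TGF-beta1 (stock added) for 5 hr at 37 C. Viability was read in the same wells by CellTiter-Glo luminescence after 30 min at room temperature.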

[7] = qHTS assay to identify small molecule agonists of the TGF-beta/Smad signaling pathway - cell viability counter screen (AID 1346829); note: top concentration of the series differs between compounds; nearly all actives have a fitted effect of over 45% in size
Outline: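 Compound-treated SBE-bla HEK 293T cells (5 hr, 37 C) were assessed for viability with CellTiter-Glo in parallel with the reporter read.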

[8] = qHTS assay to identify small molecule agonists of the TGF-beta/Smad signaling pathway (AID 1346859; active = well fitted activation curve with a large enough effect in the signal ratio in the repeat runs, not every such curve was filed as active; the % refers to the signal ratio; note: series mostly up to about 77 µM)
Outline: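 SBE-bla HEK 293T, 4,000 cells/well, plated o/n; cpd in DMSO, 5 hr, 37 C/5% CO2; B/G FRET substrate 2 hr RT; ex 405, em 460/530 nm.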

[9] = biological target: Thyrotropin-releasing hormone receptor (Homo sapiens) (UniProt P34981); assay: qHTS assay to identify small molecule antagonists of the thyrotropin-releasing hormone receptor (TRHR) signaling pathway (AID 1346877; active = well fitted inhibition curve with a large enough effect in the repeat runs, not every such curve was filed as active; note: series mostly up to about 51 µM)
Thyrotropin-releasing hormone receptor (Homo sapiens), sequence (P34981 whole entry, looked up): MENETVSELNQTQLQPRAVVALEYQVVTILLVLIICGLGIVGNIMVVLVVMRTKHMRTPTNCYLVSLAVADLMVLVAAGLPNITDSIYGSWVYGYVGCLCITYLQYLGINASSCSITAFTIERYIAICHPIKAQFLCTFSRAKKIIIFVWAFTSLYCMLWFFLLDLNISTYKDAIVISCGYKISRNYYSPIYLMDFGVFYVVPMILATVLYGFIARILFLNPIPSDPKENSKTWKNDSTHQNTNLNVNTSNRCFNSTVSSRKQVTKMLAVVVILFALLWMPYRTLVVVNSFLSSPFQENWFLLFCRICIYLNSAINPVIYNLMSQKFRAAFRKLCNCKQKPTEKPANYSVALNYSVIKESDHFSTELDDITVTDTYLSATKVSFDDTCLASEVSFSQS
Outline: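 Following an 18 h incubation at 37 °C and a 2 h calcium dye load, TRHR-HEK293 cells were exposed to compound (5 min, room temperature) and challenged with TRH, 1 nM final.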

[10] = biological target: Thyrotropin-releasing hormone receptor (Homo sapiens) (UniProt P34981); assay: qHTS assay to identify small molecule agonists of the thyrotropin-releasing hormone receptor (TRHR) signaling pathway (AID 1346891; calls by dose curve; note: series mostly up to about 58 µM)
Outline: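 Intracellular calcium rise, read as fluorescence every second for 3 min, served as the agonist signal in dye-loaded HEK293 cells expressing TRHR; each compound ran at 15 concentrations in triplicate.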
% is set by controls: 0 for no effect and ±100 for the full control effect.

COc1ccc(S(=O)(=O)N2c3ccc(Cl)cc3[C@@](O)(c3ccccc3Cl)[C@H]2C(=O)N2CCC[C@@H]2C(N)=O)cc1OC
inactive: Potency [1] | Potency [2] | Potency [3] | Potency [4] | Potency [5] | outcome [6] | outcome [7] | outcome [8] | outcome [9] | outcome [10]

C=C(C)C(=O)OCCN(CC)CC
inactive: Potency [1] | Potency [2] | Potency [3] | Potency [5] | outcome [6] | outcome [7] | outcome [8] | outcome [9] | outcome [10]

Nc1ccc2cc(S(=O)(=O)O)cc(O)c2c1
inactive: Potency [2] | Potency [3] | Potency [5] | outcome [6] | outcome [7] | outcome [8] | outcome [9] | outcome [10]
active: Potency [1] 48.3 µM

CCOc1cc(NC(C)=O)ccc1C(=O)OC
inactive: Potency [1] | Potency [2] | Potency [3] | Potency [5] | outcome [6] | outcome [7] | outcome [8] | outcome [9] | outcome [10]

CN1CCN(CC(=O)N2c3ccccc3C(=O)Nc3cccnc32)CC1
inactive: activity change, negative = cytotoxicity [1] -1.63% [at 8.39 µM] | activation [2] -0.718% [at 8.39 µM] | activity change, negative = cytotoxicity [4] 1.84% [at 8.39 µM] | activity change, negative = cytotoxicity [5] -2.12% [at 8.39 µM] | activity change, negative = cytotoxicity [7] -15% [at 6.97 µM] | activation [8] -0.857% [at 6.97 µM]

CC1=CCC(C(C)C)=CC1
inactive: Potency [1] | Potency [2] | Potency [4] | Potency [5] | outcome [7] | outcome [8]

O=C(O)C(=O)Cc1ccccc1
inactive: Potency [1] | Potency [2] | Potency [3] | Potency [5] | outcome [7] | outcome [8] | outcome [9] | outcome [10]

CCCN1C[C@H](CSC)C[C@@H]2c3cccc4[nH]cc(c34)C[C@H]21
inactive: Potency [1] | Potency [2] | Potency [4] | Potency [5] | outcome [6] | outcome [7] | outcome [9] | outcome [10]

CN(CCOc1ccc(NS(C)(=O)=O)cc1)CCc1ccc(NS(C)(=O)=O)cc1
inactive: Potency [1] | Potency [2] | Potency [3] | Potency [5] | outcome [7] | outcome [8]

Brc1ccc(-c2ccccc2)cc1
inactive: Potency [1] | Potency [2] | Potency [4] | Potency [5] | outcome [6] | outcome [7] | outcome [8]

C[C@@H](O)[C@H]1C(=O)N2C(C(=O)O)=C(SCCN=CN)C[C@H]12
inactive: Potency [1] | Potency [2] | Potency [4] | Potency [5] | outcome [6] | outcome [8] | outcome [9] | outcome [10]

COc1ccc(-c2cc(=O)c3c(O)cc(O[C@@H]4O[C@H](CO[C@@H]5O[C@@H](C)[C@H](O)[C@@H](O)[C@H]5O)[C@@H](O)[C@H](O)[C@H]4O)cc3o2)cc1O
inactive: Potency [1] | Potency [2] | Potency [3] | Potency [5] | outcome [8] | outcome [9] | outcome [10]

Oc1ccccc1-c1nnco1
inactive: Potency [1] | Potency [2] | Potency [4] | Potency [5] | outcome [6] | outcome [8] | outcome [9] | outcome [10]

NS(=O)(=O)c1cc2c(cc1Cl)CN(C1CCCCC1)C2=O
inactive: Potency [1] | Potency [2] | Potency [3] | Potency [5] | outcome [6] | outcome [7] | outcome [8] | outcome [9] | outcome [10]

O=C(OCc1ccccc1)C(=O)OCc1ccccc1
inactive: Potency [1] | Potency [2] | Potency [4] | Potency [5] | outcome [6] | outcome [7] | outcome [8]

Cc1cc2cc3c(C)cc(=O)oc3c(C)c2o1
inactive: Potency [1] | Potency [2] | Potency [4] | Potency [5] | outcome [6] | outcome [7] | outcome [8] | outcome [9] | outcome [10]

CCCCCCCCCC(C)=O
inactive: Potency [1] | Potency [2] | Potency [4] | Potency [5] | outcome [6] | outcome [7] | outcome [8] | outcome [9] | outcome [10]

O=S(=O)(O)CCN1CCN(CCO)CC1
inactive: Potency [1] | Potency [2] | Potency [3] | outcome [6] | outcome [8] | outcome [9] | outcome [10]

OC[C@H](Cc1cccc(O)c1)[C@H](CO)Cc1cccc(O)c1
inactive: Potency [1] | Potency [2] | Potency [3] | Potency [5] | outcome [7] | outcome [8] | outcome [9] | outcome [10]

CC(=O)c1sc(C)nc1C
inactive: Potency [1] | Potency [2] | Potency [3] | Potency [5] | outcome [6] | outcome [7] | outcome [8] | outcome [9] | outcome [10]

O=C1O[C@@H]2[C@@H](O)[C@H](O)O[C@@H]2[C@H]1O
inactive: Potency [1] | Potency [2] | Potency [3] | Potency [5] | outcome [6] | outcome [8] | outcome [9] | outcome [10]

CC(C)(C)c1nnc(NS(=O)(=O)c2ccc(N)cc2)s1
inactive: Potency [1] | Potency [2] | Potency [4] | Potency [5] | outcome [7] | outcome [8]

O=C(OCC(COC(=O)c1cccnc1)(COC(=O)c1cccnc1)COC(=O)c1cccnc1)c1cccnc1
inactive: Potency [1] | Potency [2] | Potency [3] | Potency [5] | outcome [6] | outcome [7] | outcome [8] | outcome [9] | outcome [10]

N#Cc1ccc(C(=O)O)cc1
inactive: Potency [1] | Potency [2] | Potency [3] | outcome [6] | outcome [8] | outcome [9] | outcome [10]

CC(S)C(=O)NCC(=O)O (centres undefined)
inactive: Potency [1] | Potency [2] | Potency [3] | outcome [6] | outcome [8] | outcome [9] | outcome [10]

Cc1cccc(OCC(O)CNC(C)(C)C)c1C (centres undefined)
inactive: Potency [1] | Potency [2] | Potency [3] | Potency [5] | outcome [6] | outcome [8] | outcome [9] | outcome [10]

Nc1ccc([N+](=O)[O-])c(N)c1
inactive: Potency [2] | Potency [4] | Potency [5] | outcome [6] | outcome [7] | outcome [8] | outcome [9] | outcome [10]
active: Potency [1] 29.9 µM

CCn1ccc(NS(=O)(=O)c2ccc(N)cc2)nc1=O
inactive: Potency [1] | Potency [2] | Potency [4] | Potency [5] | outcome [6] | outcome [8]
